Measurements taken from PubChem BioAssay.
Active and inactive are the calls of the source.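 How the source made its calls, unless noted: active means visual image review flags a hit and inhibition of aggregation exceeds 20%; inconclusive means visual hit but inhibition at or below 20%; inactive means no hit on visual image review.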

Assays:
[1] = inhibitors of TNFa-induced NFkB p65 translocation, primary screen, imaging, HUVEC, MLSMR starter and 10KST1 sets (AID 438;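 active means inhibition above 20% together with a positive visual image hit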;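 further: compound added about 3h40 before a 20 min TNFalpha stimulation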;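 on inhibition: signal is the nuclear over cytoplasmic p65 intensity ratio per well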); conditions: HUVEC TNFa-induced p65 nuclear translocation; cell count: measured here: nuclei count (cytotoxicity indicator), at 2.08 µM; inhibition: at 2 µM, stronger effect = higher value, 0% TNFa-plus-vehicle, 100% no-TNFa wells
[2] = inhibitors of mutant huntingtin aggregation, primary screen, imaging, exon1htt(103Q)mCFP cells, high-content imaging (AID 483); conditions: exon1htt(103Q)mCFP cell line, aggregate imaging, at 2 µM; inhibition of aggregation: stronger effect = higher value; nuclei count: measured here: cell count, toxicity;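 further: compound exposure lasted 3 days before fixation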;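 on nuclei count: percent of the per-plate median nuclei count of sample wells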
[3] = inhibitors of E-selectin induction by TNFa, primary screen, imaging, HUVEC, immunofluorescence, MLSMR starter and 10KST1 sets (AID 487;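 active means visually confirmed hit in the image check and inhibition above 20%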;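 on inhibition: signal is fraction of cell area covered by stained E-selectin grains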;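 on nuclei count: 100% = median nuclei count of all wells on the same plate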); conditions: HUVEC TNFalpha-induced E-selectin immunofluorescence imaging, at 2 µM; inhibition: stronger effect = higher value; nuclei count: measured here: cell number, toxicity
[4] = target: Voltage-gated potassium channel subunit beta-2 (Rattus norvegicus) (UniProt P62483); test: KvBeta enzyme negative modulators, primary screen, biochemical, NADPH fluorescence (AID 622;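 active means fluorescence slope higher than the sample average by over 3 SD, cut at about -0.22 in these data, passing the limit was not always enough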;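 further: slope of raw intensity against log time taken from 70 to 1610 s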); conditions: recombinant KvBeta, 4-cyanobenzaldehyde reduction, at 10 µM, stronger effect = higher value
Sequence of Voltage-gated potassium channel subunit beta-2 (Rattus norvegicus) (P62483 whole entry, looked up): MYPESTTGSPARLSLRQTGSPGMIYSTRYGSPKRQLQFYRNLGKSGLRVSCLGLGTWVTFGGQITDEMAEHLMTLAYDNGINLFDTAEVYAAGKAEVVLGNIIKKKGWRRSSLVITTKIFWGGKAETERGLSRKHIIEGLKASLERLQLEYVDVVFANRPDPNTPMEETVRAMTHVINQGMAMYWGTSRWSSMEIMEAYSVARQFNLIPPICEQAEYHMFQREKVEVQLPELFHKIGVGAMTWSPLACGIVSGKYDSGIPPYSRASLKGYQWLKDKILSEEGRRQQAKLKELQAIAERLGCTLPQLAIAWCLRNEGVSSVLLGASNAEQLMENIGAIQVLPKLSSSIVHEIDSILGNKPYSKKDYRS

[5] = target: Voltage-gated potassium channel subunit beta-2 (Rattus norvegicus) (UniProt P62483); test: KvBeta positive modulators, primary screen, biochemical, NADPH fluorescence (AID 623;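 active means NADPH fluorescence slope more negative than the mean of all samples by about 3 SD, 99.7% confidence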;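 further: fluorescence intensity change per second fitted from 20 to 320 s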); conditions: Recombinant KvBeta, NADPH fluorescence decrease slope, 10 min; at 10 µM; stronger effect = lower value
[6] = target: Alpha-2C adrenergic receptor (Homo sapiens) (UniProt P18825); test: modulators of alpha2C/GIRK thallium flux, primary screen, cell-based, HEK293 alpha2C/GIRK1/2 (AID 624;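 active means fluorescence slope after compound addition differing from the mean of all screened samples at 99.7% confidence, in either direction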;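 further: slope of fluorescence ratio to pre-addition baseline per second over 15 to 24 s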); conditions: thallium flux BTC fluorescence, at 10 µM, actives lie on both sides
Sequence of Alpha-2C adrenergic receptor (Homo sapiens) (P18825 whole entry, looked up): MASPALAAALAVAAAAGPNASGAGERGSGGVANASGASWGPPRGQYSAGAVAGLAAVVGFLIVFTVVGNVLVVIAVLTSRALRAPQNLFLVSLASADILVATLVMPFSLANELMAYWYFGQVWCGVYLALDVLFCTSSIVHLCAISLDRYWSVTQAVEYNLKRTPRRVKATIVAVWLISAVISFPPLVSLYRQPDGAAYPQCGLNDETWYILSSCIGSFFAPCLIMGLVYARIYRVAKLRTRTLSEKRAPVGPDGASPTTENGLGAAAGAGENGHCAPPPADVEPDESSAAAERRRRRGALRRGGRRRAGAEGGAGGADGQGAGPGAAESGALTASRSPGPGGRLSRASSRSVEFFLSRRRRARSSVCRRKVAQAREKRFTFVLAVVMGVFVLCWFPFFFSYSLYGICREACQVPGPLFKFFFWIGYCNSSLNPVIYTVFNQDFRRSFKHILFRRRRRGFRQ

[7] = inhibitors of Sendai virus-induced IRF3 signaling, primary screen, TLR/RLR signaling modifier project, cell-based, Sendai virus stimulus, luciferase, 10K MLSCN set (AID 602276;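 active means inhibition at or above 50% at 10 µM; inactive means inhibition below 50%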;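 further: firefly luciferase from ISG56 promoter only with Renilla not read in this screen; 0% = Sendai virus plus DMSO and 100% = medium plus DMSO without virus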); conditions: HEK293 RL24 IRF3 luciferase reporter, at 10 µM, stronger effect = higher value
[8] = inhibitors of poly I:C-induced TLR3 signaling, primary screen, cell-based, poly I:C stimulus, luciferase, 10K MLSCN set (AID 602277;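 active means inhibition of the reporter signal at or above 50%; inactive means inhibition below 50%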); conditions: HEK293-TLR3 RL24 IRF3 luciferase reporter, at 10 µM, stronger effect = higher value

| SMILES | cell count [1] | inhibition [1] | inhibition of aggregation [2] | nuclei count [2] [%] | inhibition [3] | nuclei count [3] [%] | fluorescence slope [4] | NADPH fluorescence slope [5] | slope [6] | inhibition [7] | inhibition [8] |
| --- | --- | --- | --- | --- | --- | --- | --- | --- | --- | --- | --- |
| Cc1cc2nc(C3CCN(CC4COc5ccccc5O4)CC3)[nH]c2cc1C (centres undefined) | 746 | -8.3% (inactive) | -2.5% (inactive) | 92 | -56.9% (inactive) | 107 | -0.433 (inactive) | -1.9e-05 (inactive) | 0.00449 (inactive) | -0.371% (inactive) | -21.4% (inactive) |
| Nc1nc(N2CCCCC2)nc(N(c2ccccc2)c2ccccc2)n1 | 710 | -2.9% (inactive) | 23.2% (inactive) | 88 | -33% (inactive) | 91.6 | -0.544 (inactive) | -5.4e-05 (inactive) | 0.00708 (inactive) | 10.2% (inactive) | 34.4% (inactive) |
| C=CCn1c(N)c(C(=O)NCCC2=CCCCC2)sc1=S | 450 | 6.6% (inactive) | -12.8% (inactive) | 104 | 4% (inactive) | 116 | -0.626 (inactive) | -1.2e-05 (inactive) | 0.00668 (inactive) | 0.338% (inactive) | -64.6% (inactive) |
| CCOC(=O)c1cnc(C(C)(C)C)[nH]c1=O | 328 | -6.5% (inactive) | -6.3% (inactive) | 109 | -109% (inactive) | 142 | -0.318 (inactive) | -4.2e-05 (inactive) | 0.00422 (inactive) | 10.2% (inactive) | 17.4% (inactive) |
| O=C(CCn1cccc1)N1CCc2ccccc21 | 281 | 6.5% (inactive) | -5.2% (inactive) | 108 | -12% (inactive) | 106 | -0.554 (inactive) | 2e-05 (inactive) | 0.00578 (inactive) | -13.2% (inactive) | -44.8% (inactive) |
| Cc1nn(S(=O)(=O)N2CCCCC2)c(C)c1Br | 335 | 4% (inactive) | 10.9% (inactive) | 101 | -93.4% (inactive) | 119 | -0.291 (inactive) | -1.5e-05 (inactive) | 0.00571 (inactive) | 1.73% (inactive) | 17.2% (inactive) |
| O=C(NCCC1=CCCCC1)c1cc2c(s1)CS(=O)(=O)C2 | 610 | 6% (inactive) | -19.3% (inactive) | 102 | 31% (inactive) | 94.9 | -0.433 (inactive) | -0.000138 (inactive) | 0.00559 (inactive) | -7.34% (inactive) | -9.88% (inactive) |
| Cc1cccc(NC(=O)CC(C)(C)C)c1 | 349 | -6.6% (inactive) | 12% (inactive) | 95.6 | -1.1% (inactive) | 99.8 | -0.369 (inactive) | 2.2e-05 (inactive) | 0.00657 (inactive) | 10.5% (inactive) | 6.01% (inactive) |
| CCOc1ccc(Oc2nc(Nc3ccc(C)cc3)nc(N(C)C)n2)nn1 | 619 | -0.3% (inactive) | 25.8% (inactive) | 71.1 | -14.3% (inactive) | 106 | -0.491 (inactive) | -4.9e-05 (inactive) | 0.00543 (inactive) | -17.8% (inactive) | 1.23% (inactive) |
| C=C(C)COc1ccc(-c2n[nH]c(C)c2-c2ccccc2)c(O)c1 | 456 | -8% (inactive) | 3.7% (inactive) | 99.2 | 0.8% (inactive) | 81.8 | -0.46 (inactive) | -3.2e-05 (inactive) | 0.00246 (inactive) | -6.65% (inactive) | 11.2% (inactive) |
| Cc1cc2cc(CN(CC3CCCO3)C(=O)c3cnccn3)c(=O)[nH]c2cc1C (centres undefined) | 330 | 5.3% (inactive) | -0.3% (inactive) | 107 | -22.4% (inactive) | 125 | -0.592 (inactive) | -5.9e-05 (inactive) | 0.00376 (inactive) | -3.76% (inactive) | -3.05% (inactive) |
| CCN(Cc1cc2cc(OC)ccc2[nH]c1=O)C(=O)c1ccncc1 | 458 | -1% (inactive) | -12.3% (inactive) | 111 | -34.1% (inactive) | 198 | -0.498 (inactive) | 4.7e-05 (inactive) | 0.00638 (inactive) | 13.5% (inactive) | 20.1% (inactive) |
| O=C(c1ccco1)N1CCN(S(=O)(=O)c2ccc(Oc3ccccc3)cc2)CC1 | 243 | 22.6% (inactive) | -4.9% (inactive) | 77.4 | -81.4% (inactive) | 111 | -0.519 (inactive) | 2.5e-06 (inactive) | 0.00632 (inactive) | 5.47% (inactive) | -52.2% (inactive) |
| Cc1nc(NC(=O)c2csc3ccccc23)sc1C | 386 | -2.7% (inactive) | -3.7% (inactive) | 103 | -38.1% (inactive) | 117 | -0.504 (inactive) | -5.5e-05 (inactive) | 0.00508 (inactive) | -31.4% (inactive) | -86.4% (inactive) |
